Results filed as inconclusive are left out. Activity calls are given as the source filed them. Calls come from the whole dose curve; as a rule, active = well fitted curve in the direction sought with a large enough effect; inconclusive = small, poorly fitted or top-dose-only effect, or another doubt; inactive = no such curve, though single readings can be large; an effect the other way counts as inactive or inconclusive.
Assays:
W2 = test: qHTS profiling for inhibitors of Plasmodium falciparum proliferation (AID 504749); note: nearly all actives have a fitted effect of over 60% in size; note: potency is the fitted concentration of half-maximal effect; conditions: P. falciparum in erythrocytes, SYBR Green DNA, 72 h; series mostly up to 28.7 µM
How it was run: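 Readout was DNA-dye fluorescence from lysed cultures, ex 485/em 535 nm. Parasitized red cells had grown 72 h with compound; data scaled between 0.29 uM artemisinin and DMSO wells and corrected using vehicle-only plates.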

CRL-7250 = normal cell line; test: Cytotoxic Profiling of Annotated Libraries Using Quantitative High-Throughput Screening (AID 1296008); conditions: Five cell lines viability, CellTiter-Glo ATP luminescence, 48-72 h; max response: hits give low values; note: nearly all actives have a fitted effect of over 60% in size; for max response: % is set by controls: 0 for no effect and ±100 for the full control effect
How it was run: (§1)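 Cells exposed to compounds for 48 or 72 hr at 37 degrees Celsius. Viability read as ATP-coupled luminescence with CellTiter-Glo after 10 min at room temperature.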

HEK293 = test: as above; conditions: Five cell lines viability, CellTiter-Glo ATP luminescence, 48-72 h; max response: hits give low values
How it was run: as §1

HaCat = test: as above; conditions: Five cell lines viability, CellTiter-Glo ATP luminescence, 48-72 h; max response: hits give low values
How it was run: as §1

KB-3-1 = test: as above; conditions: Five cell lines viability, CellTiter-Glo ATP luminescence, 48-72 h; max response: hits give low values
How it was run: as §1

NIH3T3 [1] = test: as above; conditions: Five cell lines viability, CellTiter-Glo ATP luminescence, 48-72 h; max response: hits give low values
How it was run: as §1

MCC-13 = test: qHTS assay to identify novel small-molecules to repurpose for Merkel cell carcinoma treatment (AID 1296009); conditions: MCC and control cell lines, CellTiter-Glo viability, 72 h; series mostly up to 46 µM; note: nearly all actives have a fitted effect of over 60% in size; note: potency is the fitted concentration of half-maximal effect
How it was run: (§2)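 Cells were incubated with compound for 72 hr at 37 degree celsius before CellTiter-Glo addition. Luminescence was normalized with no-cell wells as full cytotoxicity and DMSO as baseline.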

MCC-26 = test: as above; conditions: MCC and control cell lines, CellTiter-Glo viability, 72 h; series mostly up to 46 µM
How it was run: as §2

MKL-1 = test: as above; conditions: MCC and control cell lines, CellTiter-Glo viability, 72 h; series mostly up to 46 µM
How it was run: as §2

MKL-2 = test: as above; conditions: MCC and control cell lines, CellTiter-Glo viability, 72 h; series mostly up to 46 µM
How it was run: as §2

UISO = test: as above; conditions: MCC and control cell lines, CellTiter-Glo viability, 72 h; series mostly up to 46 µM
How it was run: as §2

WaGa = test: as above; conditions: MCC and control cell lines, CellTiter-Glo viability, 72 h; series mostly up to 46 µM
How it was run: as §2

C33A = test: Primary qHTS to identify gynecologic anti-cancer compounds using libraries of approved drugs and bioactive compounds (AID 1345084); conditions: Gynecologic cancer cell panel viability, ATPlite luminescence, 48 h; series mostly up to 57.5 µM; note: % is set by controls: 0 for no effect and ±100 for the full control effect; nearly all actives have a fitted effect of over 55% in size
How it was run: (§3)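 Five-point cytotoxicity, 48 h drug exposure at 37 C, 5% CO2, on cells seeded 16 h beforehand. ATP content read by ATPlite luminescence.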

CASKI = test: as above; conditions: Gynecologic cancer cell panel viability, ATPlite luminescence, 48 h; series mostly up to 57.5 µM
How it was run: as §3

Es-2 = test: as above; conditions: Gynecologic cancer cell panel viability, ATPlite luminescence, 48 h; series mostly up to 57.5 µM
How it was run: as §3

HeLa = test: as above; conditions: Gynecologic cancer cell panel viability, ATPlite luminescence, 48 h; series mostly up to 57.5 µM
How it was run: as §3

CAOV3 = test: as above; conditions: Gynecologic cancer cell panel viability, ATPlite luminescence, 48 h; series mostly up to 57.5 µM
How it was run: as §3

NIH3T3 [2] = test: qHTS assay to identify novel small-molecules to repurpose for Merkel cell carcinoma treatment (AID 1296009); conditions: MCC and control cell lines, CellTiter-Glo viability, 72 h; at 44.8 µM (top of the series); note: nearly all actives have a fitted effect of over 60% in size; note: potency is the fitted concentration of half-maximal effect
How it was run: as §2

Cc1nc(-c2ccc(Cl)cc2)oc1COC(C)(C)C(=O)O
inactive: Potency (W2) | outcome (CRL-7250) | max response (HEK293) 4.06% | max response (HaCat) 3.89% | max response (KB-3-1) -5.49% | max response (NIH3T3 [1]) 1.1% | Potency (MCC-13) | Potency (MCC-26) | Potency (MKL-1) | Potency (MKL-2) | Potency (UISO) | Potency (WaGa) | Potency (C33A) | Potency (CASKI) | Potency (Es-2) | Potency (HeLa)

CN1CCN(C2=Nc3ccccc3Sc3ccc(Cl)cc32)CC1
active: Potency (W2) 3.79 µM
inactive: max response (CRL-7250) -8.62% | max response (HEK293) -15.3% | max response (HaCat) -2.52% | max response (KB-3-1) -8.12% | max response (NIH3T3 [1]) -1.36% | Potency (MCC-13) | Potency (MCC-26) | Potency (MKL-1) | Potency (MKL-2) | Potency (UISO) | Potency (C33A) | Potency (CAOV3) | Potency (CASKI) | Potency (Es-2) | Potency (HeLa)

CC(C)Nc1cccnc1N1CCN(C(=O)c2cc3cc(NS(C)(=O)=O)ccc3[nH]2)CC1
active: Potency (W2) 9.53 µM
inactive: outcome (CRL-7250) | max response (HEK293) -14.8% | max response (HaCat) 0.0011% | max response (KB-3-1) -4.88% | max response (NIH3T3 [1]) -1.79% | Potency (MCC-13) | Potency (MKL-1) | Potency (MKL-2) | Potency (UISO) | Potency (WaGa) | Potency (C33A) | Potency (CAOV3) | Potency (CASKI) | Potency (Es-2) | Potency (HeLa)

C=C1c2cccc(O)c2C(O)=C2C(=O)[C@]3(O)C(O)=C(C(N)=O)C(=O)[C@@H](N(C)C)[C@@H]3[C@@H](O)[C@H]12
inactive: outcome (CRL-7250) | max response (HEK293) -1.35% | max response (HaCat) -8.16% | max response (KB-3-1) -4.44% | outcome (NIH3T3 [1]) | Potency (MCC-13) | Potency (MCC-26) | Potency (MKL-1) | outcome (NIH3T3 [2]) | Potency (UISO) | Potency (WaGa) | Potency (C33A) | Potency (CAOV3) | Potency (CASKI) | Potency (Es-2) | Potency (HeLa)

O=[N+]([O-])c1ccc(/C=N\O)o1
active: Potency (MKL-1) 18.8 µM | Potency (WaGa) 23.7 µM
inactive: max response (CRL-7250) -1.03% | max response (HEK293) -8.88% | max response (HaCat) 1.07% | max response (KB-3-1) -13.1% | max response (NIH3T3 [1]) -18.1% | Potency (MCC-13) | Potency (MCC-26) | Potency (C33A) | Potency (CASKI) | Potency (Es-2) | Potency (HeLa)

CCCCCCCCOc1ccc(C(=O)c2ccccc2)c(O)c1
inactive: Potency (W2) | max response (CRL-7250) -1.36% | max response (HEK293) -1.87% | max response (HaCat) -8.31% | max response (KB-3-1) 1.72% | max response (NIH3T3 [1]) -1.51% | Potency (MCC-13) | Potency (MCC-26) | Potency (MKL-1) | Potency (MKL-2) | Potency (UISO) | Potency (WaGa) | Potency (C33A) | Potency (CASKI) | Potency (Es-2) | Potency (HeLa)

c1ccc(CC2=NCCN2)cc1
inactive: Potency (W2) | max response (CRL-7250) 1.69% | max response (HEK293) -22.9% | max response (HaCat) -10.1% | max response (KB-3-1) -6.13% | max response (NIH3T3 [1]) -5.64% | Potency (MCC-13) | Potency (MCC-26) | Potency (MKL-1) | Potency (UISO) | Potency (C33A) | Potency (CAOV3) | Potency (CASKI) | Potency (Es-2) | Potency (HeLa)

CCNC(=O)/C=C/c1cccc(Br)c1
inactive: Potency (W2) | outcome (CRL-7250) | max response (HEK293) -0.855% | max response (HaCat) 0.498% | max response (KB-3-1) -0.104% | max response (NIH3T3 [1]) -21% | Potency (MCC-13) | Potency (MCC-26) | Potency (MKL-1) | Potency (MKL-2) | Potency (UISO) | Potency (WaGa) | Potency (C33A) | Potency (CAOV3) | Potency (CASKI) | Potency (Es-2) | Potency (HeLa)

O=C(O)c1ccc(S(=O)(=O)N(Cl)Cl)cc1
inactive: Potency (W2) | max response (CRL-7250) 3.6% | max response (HEK293) 3.96% | max response (HaCat) -0.853% | max response (KB-3-1) -9.69% | max response (NIH3T3 [1]) -3.94% | Potency (MCC-13) | Potency (MCC-26) | Potency (MKL-1) | Potency (MKL-2) | Potency (UISO) | Potency (WaGa) | Potency (C33A) | Potency (CAOV3) | Potency (CASKI) | Potency (Es-2) | Potency (HeLa)

CC(C)Cn1cnc2c1c(=O)n(C)c(=O)n2C
inactive: Potency (W2) | outcome (CRL-7250) | max response (HEK293) -0.637% | max response (HaCat) -0.147% | max response (KB-3-1) -13.7% | max response (NIH3T3 [1]) 1.58% | Potency (MCC-13) | Potency (MKL-1) | Potency (MKL-2) | Potency (UISO) | Potency (WaGa) | Potency (C33A) | Potency (CAOV3) | Potency (CASKI) | Potency (Es-2)

OC1C(O)C(O)C(O)C(O)C1O (stereo not given)
inactive: Potency (W2) | outcome (CRL-7250) | max response (HEK293) 2.94% | max response (HaCat) 2.27% | max response (KB-3-1) -8.66% | max response (NIH3T3 [1]) -6.2% | Potency (MCC-13) | Potency (MCC-26) | Potency (MKL-1) | Potency (MKL-2) | Potency (UISO) | Potency (WaGa) | Potency (C33A) | Potency (CAOV3) | Potency (CASKI) | Potency (Es-2) | Potency (HeLa)

CC(=O)OCC1=C(C(=O)O)N2C(=O)[C@@H](NC(=O)CSc3ccncc3)[C@H]2SC1
inactive: max response (CRL-7250) -1.6% | max response (HEK293) 4.22% | max response (HaCat) 0.118% | max response (KB-3-1) 2.34% | max response (NIH3T3 [1]) 1.18% | Potency (MCC-13) | Potency (MCC-26) | Potency (MKL-1) | Potency (UISO) | Potency (C33A) | Potency (CAOV3) | Potency (CASKI) | Potency (Es-2) | Potency (HeLa)

C#C[C@]1(O)CC[C@H]2[C@@H]3CCc4cc(OC)ccc4[C@H]3CC[C@@]21C
inactive: Potency (W2) | max response (CRL-7250) -13.3% | max response (HEK293) -6.93% | max response (HaCat) -21.7% | max response (KB-3-1) 0.369% | max response (NIH3T3 [1]) -5.18% | Potency (MCC-13) | Potency (MCC-26) | Potency (MKL-1) | Potency (UISO) | Potency (WaGa) | Potency (C33A) | Potency (CAOV3) | Potency (CASKI) | Potency (Es-2) | Potency (HeLa)

CCCCC(CC)COC(=O)c1ccc(N(C)C)cc1 (stereo not given)
inactive: Potency (W2) | outcome (CRL-7250) | max response (HEK293) -4.34% | max response (HaCat) -11.9% | max response (KB-3-1) 0.633% | max response (NIH3T3 [1]) 4.63% | Potency (MCC-13) | Potency (MKL-1) | Potency (MKL-2) | Potency (UISO) | Potency (WaGa) | Potency (C33A) | Potency (CAOV3) | Potency (CASKI) | Potency (Es-2) | Potency (HeLa)
